Experimental data taken from PubChem BioAssay (NCI).
About 83,000 compounds went through this panel and 20% of them were active in at least one assay; those are over-represented in the sample as a whole.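 Single-dose data. Exposure time 48 hours. Values below 10 considered active.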 Calls of active or inactive are those of the source.

How the values were obtained:
Experiment in all cases: NCI-60 one-dose screen, 48 h (100 = growth as untreated, 0 = no growth, -100 = all killed)
Conditions in all cases: 10 µM unless noted
[1] = test system: HCT-15 colon
[2] = test system: HT29 colon
[3] = test system: SNB-75 CNS
[4] = test system: SNB-19 CNS
[5] = test system: U251 CNS
[6] = test system: PC-3 prostate
[7] = test system: SK-MEL-5 melanoma
[8] = test system: UACC-62 melanoma
[9] = test system: LOX IMVI melanoma
[10] = test system: SK-MEL-28 melanoma

Measured: growth

CCC(C)N(CCNc1cc(OC)cc2cccnc12)CCC(C)C (stereo not given)
inactive: [1] 76.6% | [2] 55.6% | [3] 100% | [4] 96.2% | [5] 84% | [6] 79.3% | [7] 95.2% | [8] 94.2% | [9] 86% | [10] 99.7%

COc1ccc(Cn2nc(-c3ccccc3)c3c2CCc2cnoc2-3)cc1
inactive: [1] 67.6% | [2] 84% | [3] 65.5% | [4] 82.2% | [5] 78% | [6] 52.9% | [7] 74.5% | [8] 51.5% | [9] 72.8% | [10] 84.8%

CCCCCCN(C)Cc1ccc(OCCOc2ccc(CN(C)CCCCCC)cc2)cc1
inactive: [3] 28.8% | [4] 27.9% | [6] 23.9%
active: [1] 5.57% | [2] 1.29% | [5] 7.97% | [7] -99.7% | [8] -11.5% | [9] -95.3% | [10] -68.7%

OC(c1ccccc1)c1ccccn1 (stereo not given)
inactive: [1] 105% | [2] 89.3% | [3] 86.5% | [4] 100% | [5] 96.1% | [6] 89.9% | [7] 101% | [8] 103% | [9] 103% | [10] 107%

Fc1ccc(C2CC(c3cccc(Nc4ccncc4)c3)=NN2c2ccccc2)cc1 (stereo not given)
inactive: [3] 68.2% | [4] 79% | [5] 18.9% | [6] 40.6% | [7] 76.4% | [8] 88.8% | [9] 29.8%
active: [1] 2.73% | [2] 0.645% | [10] -57%

Fc1ccc(-n2cc(COc3ncnc4sc5c(c34)CCCC5)nn2)cc1Cl
inactive: [1] 100% | [2] 97.3% | [3] 90.5% | [4] 94.7% | [5] 99.7% | [6] 89.5% | [7] 103% | [8] 92.2% | [9] 93.7% | [10] 110%

COc1ccc(-c2c[nH]c(C(=O)O)c2-c2cc(OC)c3c(c2OC)OCO3)cc1
inactive: [1] 103% | [2] 110% | [3] 91.6% | [4] 101% | [5] 104% | [6] 103% | [7] 102% | [8] 95.4% | [9] 95.4% | [10] 104%

C=C1C(=O)O[C@H]2[C@H]1CC/C(CNC(=O)/C=C/c1ccc(Br)cc1)=C\CC[C@@]1(C)O[C@@H]21
active: [1] -64.2% | [2] -74.5% | [5] -28.3% | [6] -55.2% | [8] -93.5% | [9] -95.2% | [10] -66.1%
inactive: [3] 48.9% | [4] 15.9% | [7] 28.7%

Cc1cc2cc3cc(C)c(N)cc3[n+](C)c2cc1N
inactive: [1] 31.8% | [3] 38.3% | [4] 11.6% | [7] 18.4% | [8] 33% | [10] 21.7%
active: [2] -16.8% | [5] 6% | [6] 8.84% | [9] -4.56%

COc1ccc(C(=O)/C=C/c2c(OC)cc(OC)cc2OC)c(OC)c1
inactive: [4] 33.6% | [5] 15.5% | [8] 11.9% | [9] 27.3% | [10] 56.8%
active: [1] 5.27% | [2] 1.7% | [3] 8.7% | [6] 6.39% | [7] -5.47%

CCNC(=O)c1[nH]cc(-c2ccc(OC)cc2)c1-c1cc(OC)cc(OC)c1
inactive: [1] 68.6% | [2] 94.6% | [3] 67% | [4] 84% | [5] 98% | [6] 84.2% | [7] 61.1% | [8] 48.2% | [9] 83.4% | [10] 87.9%

CC1NC(=S)NC(=O)/C1=C/c1cc(=O)oc2c1ccc1ccccc12 (stereo not given)
inactive: [1] 103% | [2] 87.7% | [3] 73.3% | [4] 103% | [5] 94.9% | [6] 72.8% | [7] 97.1% | [8] 99.1% | [9] 89.2% | [10] 115%

COc1ccc(C2=NN(C(C)=O)C(c3cn(Cc4ccc(Cl)cc4)c4ccccc34)C2)cc1 (stereo not given)
inactive: [1] 81.6% | [2] 90.1% | [3] 79.2% | [4] 76% | [5] 84.5% | [6] 59.9% | [7] 85.6% | [8] 66.6% | [9] 89.3% | [10] 94%

CN1C2CCC1CN(c1cnc(C(=O)Nc3cc(F)cc4cccnc34)cn1)C2
inactive: [1] 24.2% | [2] 37.1% | [3] 92.5% | [4] 92.7% | [5] 64% | [6] 15.2% | [7] 79.5% | [8] 94.9% | [9] 33.2% | [10] 57.8%

Nc1nnc(C(=O)c2cnc3n(c2=O)CCCCC3)s1
inactive: [1] 102% | [2] 115% | [3] 85.7% | [4] 102% | [5] 101% | [6] 101% | [7] 98.5% | [8] 93.3% | [9] 89% | [10] 106%

NC(=O)c1ncn(C2OC(CO)C(O)C2O)n1 (stereo not given)
inactive: [1] 89.3% | [2] 73.3% | [3] 80.6% | [4] 104% | [5] 99.7% | [6] 85.2% | [7] 99.1% | [8] 104% | [9] 90.3% | [10] 106%

COC(=O)CCCCCCCCC1(C)C=CC(C(C)O)=CC1 (stereo not given)
inactive: [1] 105% | [2] 99.9% | [3] 106% | [4] 107% | [5] 98.5% | [6] 97.6% | [7] 99% | [8] 107% | [9] 96.7% | [10] 119%

O=C(CCN1CCCC1)Nc1ccc2c(Nc3ccccc3)c3ccccc3nc2c1
active: [1] -3.61% | [2] 4.21% | [5] 0.528% | [9] -55.3%
inactive: [3] 10.9% | [4] 18.4% | [6] 19.9% | [7] 40.4% | [8] 30.3% | [10] 62.3%

O=C1CCCN1c1cccc2cccnc12
inactive: [1] 101% | [2] 103% | [3] 83.1% | [4] 91% | [5] 96.4% | [6] 107% | [7] 99.1% | [8] 104% | [9] 95.6% | [10] 113%

COc1cc(C2CC(c3cccc(Nc4ccncc4)c3)=NN2c2ccc(Cl)cc2)cc(OC)c1OC (stereo not given)
active: [1] -36.4% | [2] -30.3% | [5] -53.2% | [6] -22% | [7] -50.7% | [9] -88.8% | [10] -83.2%
inactive: [3] 26.1% | [4] 57.9% | [8] 91.1%

Clc1cc(Cl)cc(N2N=C(c3cccc(Nc4ccncc4)c3)CC2c2ccc(Br)cc2)c1 (stereo not given)
active: [1] -66.5% | [2] -12.2% | [5] -29.8% | [9] -88.4% | [10] -21.8%
inactive: [3] 78.3% | [4] 85.8% | [6] 33.3% | [7] 79% | [8] 102%

COc1ccc(-n2cc(-c3cc(OC)c(OC)c(OC)c3)n(C(C)=O)c2=O)cc1
inactive: [1] 94.9% | [2] 108% | [3] 69.5% | [4] 86.1% | [5] 88.2% | [6] 94% | [8] 84.1% | [9] 94% | [10] 115%
active: [7] 6.54%

Nc1nc(N)nc(NCc2ccccc2)n1
inactive: [1] 97.6% | [2] 101% | [3] 96.5% | [4] 107% | [5] 105% | [6] 105% | [7] 103% | [8] 101% | [9] 101% | [10] 106%

COc1ccc(C(=O)c2cc3c(N)c(C(=O)Nc4cccc(OC)c4)sc3nc2C)cc1
inactive: [1] 16% | [4] 40.2% | [5] 15.1% | [6] 28.7% | [7] 15.3% | [8] 44.5% | [9] 36.6% | [10] 56.7%
active: [2] 1.18% | [3] -10.6%

CC(=O)OCC(=O)C1(O)C(C)CC2C3C=C(C)C4=Cc5c(cnn5-c5ccccc5)CC4(C)C3C(O)CC21C (stereo not given)
active: [1] -36.2% | [2] -54.9% | [3] -8.24% | [6] 9.92% | [7] -14.2% | [8] -26.6% | [9] 6.79%
inactive: [4] 10.3% | [5] 14.3% | [10] 35.3%

O=C1c2ccccc2C(=O)c2c(NCCN=Cc3ccccc3O)cccc21
inactive: [1] 40.7% | [2] 32.4% | [3] 68.4% | [4] 65.3% | [5] 60.5% | [6] 66.7% | [7] 61.9% | [8] 62.8% | [9] 21.3% | [10] 91.7%

CCCOc1nc(SCCC)nc2c1cnn2-c1ccccc1
inactive: [1] 108% | [2] 83.1% | [3] 98.6% | [4] 103% | [5] 107% | [6] 102% | [7] 106% | [8] 86.8% | [9] 110% | [10] 122%

O=C(Nc1ccccc1)Oc1ccccc1-c1ccccc1
inactive: [1] 102% | [2] 96.5% | [3] 75.5% | [4] 99.5% | [5] 95.2% | [6] 80.4% | [7] 97.9% | [8] 93.2% | [9] 95.2% | [10] 107%
